From PubChem BioAssay (Tox21)
Values joined by “and” are separate entries in the source; they are usually repeats but may differ in a detail not shown here. Equal entries are not always repeated. Results filed as inconclusive are left out. Where a call stands in place of a potency, no number is given. Some structures have more than one record in an assay (separate samples or runs), and their calls can disagree. Active and inactive are the calls of the source. Calls come from the whole dose curve; as a rule, active = well fitted curve in the direction sought with a large enough effect in the repeat runs; inconclusive = weak or mixed curves; inactive = no such curve, though single readings can be large; an effect the other way counts as inactive or inconclusive.

Test: qHTS assay to identify small molecule agonists of the RXR signaling pathway - cell viability counter screen (AID 1159529); note: nearly all actives have a fitted effect of over 50% in size
Conditions: RXR-alpha-bla HEK293T viability, CellTiter-Glo, 16 h; series mostly up to 76.8 µM
Summary of the method: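 Compounds dissolved in DMSO were pinned onto HEK 293T cells carrying a beta-lactamase reporter under RXR-alpha control and incubated 16 hr. Cytotoxicity was then quantified by CellTiter-Glo luminescence.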
Potency is the fitted concentration of half-maximal effect.

| SMILES | Potency |
| --- | --- |
| CC(=O)[O][Hg][c]1ccccc1 | 1.72 µM (active) and 1.95 µM (active) and 2.39 µM (active) |
| CCCC[n+]1ccc(C)cc1 | inactive and 34.5 µM (active) |
| Cc1cc(Cl)ccc1OCC(=O)O | inactive |
| CCC(=O)C(CC(C)N(C)C)(c1ccccc1)c1ccccc1 (stereo not drawn) | 43.8 µM (active) |
| Nc1ccc(-c2ccc(N)cc2)cc1 | inactive |
| CCNc1nc(Cl)nc(NCC)n1 | inactive |
| O=[N+]([O-])c1ccccc1O | inactive |
| O=C(O)C(Cl)(Cl)Cl | inactive |
| Cc1cc(-c2ccc(N)c(C)c2)ccc1N | inactive |
| O=P1(N(CCCl)CCCl)NCCCO1 (stereo not drawn) | inactive |
| O=C(O)c1ccccc1O | inactive |
| CCOP(=S)(OCC)Oc1ccc2c(C)c(Cl)c(=O)oc2c1 | inactive |
| Oc1ccccc1-c1ccccc1 | inactive |
| COCC(=O)N(c1c(C)cccc1C)C(C)C(=O)OC (stereo not drawn) | inactive |
| COc1ccccc1N | inactive |
| Oc1cccc2cccnc12 | 780 nM (active) and 692 nM (active) and inactive |

| SMILES | Potency |
| --- | --- |
| OCCOc1ccccc1 | inactive |
| C[C@]12CCC(=O)C=C1CC[C@@H]1[C@@H]2CC[C@]2(C)C(=O)CC[C@@H]12 | inactive |
| CC[N+](CC)(CC)CC | inactive |
| O=C(O)CCl | inactive |
| COP(=O)(OC)C(O)C(Cl)(Cl)Cl (stereo not drawn) | inactive |
| C1CCC(NC2CCCCC2)CC1 | inactive |
| CCn1cc[n+](C)c1C | inactive |
| Cc1cc(Cl)ccc1N | inactive |
| CCCCCCCCCCCC(=O)O | inactive |
| CCCCCC[n+]1ccccc1 | 55.5 µM (active) and 49.3 µM (active) and inactive |
| O=[N+]([O-])O | inactive |
| CCCCCCCCn1cc[n+](C)c1 | inactive |
| CCCC[n+]1ccccc1 | inactive |
| Nc1ccc(Cl)cc1 | inactive |
| CC[n+]1ccccc1 | inactive |
| CNC | inactive |

Test: qHTS assay to identify small molecule antagonists of the retinoid acid receptor (RAR) signaling pathway - cell viability counter screen (AID 1159551); note: nearly all actives have a fitted effect of over 35% in size
Conditions: C3RL4 cells viability, ATP luminescence (CellTiter-Glo), 6 h; series mostly up to 92.4 µM
Summary of the method: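 In this counter screen, the RARE-luciferase line C3RL4 was exposed for 6 h at 37 C and 5% CO2 to compounds with retinol at 1 uM final. Cellular ATP, read by luminescence, served as the viability measure.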

| SMILES | Potency |
| --- | --- |
| CC(=O)[O][Hg][c]1ccccc1 | 5.4 µM (active) and 13.7 µM (active) and 16.8 µM (active) |
| CCCC[n+]1ccc(C)cc1 | inactive |
| Cc1cc(Cl)ccc1OCC(=O)O | inactive |
| CCC(=O)C(CC(C)N(C)C)(c1ccccc1)c1ccccc1 (stereo not drawn) | inactive |
| Nc1ccc(-c2ccc(N)cc2)cc1 | inactive |
| CCNc1nc(Cl)nc(NCC)n1 | inactive |
| O=[N+]([O-])c1ccccc1O | inactive |
| O=C(O)C(Cl)(Cl)Cl | inactive |
| Cc1cc(-c2ccc(N)c(C)c2)ccc1N | inactive |
| O=P1(N(CCCl)CCCl)NCCCO1 (stereo not drawn) | inactive |
| O=C(O)c1ccccc1O | inactive |
| CCOP(=S)(OCC)Oc1ccc2c(C)c(Cl)c(=O)oc2c1 | inactive |
| Oc1ccccc1-c1ccccc1 | inactive |
| COCC(=O)N(c1c(C)cccc1C)C(C)C(=O)OC (stereo not drawn) | inactive |
| COc1ccccc1N | inactive |
| Oc1cccc2cccnc12 | inactive and 7.7 µM (active) |

| SMILES | Potency |
| --- | --- |
| OCCOc1ccccc1 | inactive |
| C[C@]12CCC(=O)C=C1CC[C@@H]1[C@@H]2CC[C@]2(C)C(=O)CC[C@@H]12 | inactive |
| CC[N+](CC)(CC)CC | inactive |
| O=C(O)CCl | inactive |
| COP(=O)(OC)C(O)C(Cl)(Cl)Cl (stereo not drawn) | inactive |
| C1CCC(NC2CCCCC2)CC1 | inactive |
| CCn1cc[n+](C)c1C | inactive |
| Cc1cc(Cl)ccc1N | inactive |
| CCCCCCCCCCCC(=O)O | inactive |
| CCCCCC[n+]1ccccc1 | inactive |
| O=[N+]([O-])O | inactive |
| CCCCCCCCn1cc[n+](C)c1 | inactive |
| CCCC[n+]1ccccc1 | inactive |
| Nc1ccc(Cl)cc1 | inactive |
| CC[n+]1ccccc1 | inactive and 54 µM (active) |
| CNC | inactive |

Test: qHTS assay to identify small molecule antagonists of the retinoic acid receptor (RAR) signaling pathway (AID 1159552; note: nearly all actives have a fitted effect of over 50% in size)
Conditions: C3RL4 RARE luciferase reporter, retinol-stimulated, 6 h; series mostly up to 92.4 µM
Summary of the method: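 Test chemicals and DMSO controls were pin-transferred onto C3RL4 cells a day after seeding; retinol (1 uM final) followed at once. Luminescent reporter output was quantified after 6 hr of co-incubation and 30 min with detection reagent.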

| SMILES | Potency |
| --- | --- |
| CC(=O)[O][Hg][c]1ccccc1 | 1.92 µM (active) and 1.54 µM (active) and 2.11 µM (active) |
| CCC(=O)C(CC(C)N(C)C)(c1ccccc1)c1ccccc1 (stereo not drawn) | inactive |
| Nc1ccc(-c2ccc(N)cc2)cc1 | inactive |
| CCNc1nc(Cl)nc(NCC)n1 | inactive |
| O=[N+]([O-])c1ccccc1O | inactive |
| O=C(O)C(Cl)(Cl)Cl | inactive |
| Cc1cc(-c2ccc(N)c(C)c2)ccc1N | inactive |
| CCOP(=S)(OCC)Oc1ccc2c(C)c(Cl)c(=O)oc2c1 | inactive |
| COCC(=O)N(c1c(C)cccc1C)C(C)C(=O)OC (stereo not drawn) | inactive |
| COc1ccccc1N | inactive |
| OCCOc1ccccc1 | inactive |
| C[C@]12CCC(=O)C=C1CC[C@@H]1[C@@H]2CC[C@]2(C)C(=O)CC[C@@H]12 | 47.7 µM (active) and inactive |
| O=C(O)CCl | inactive |
| COP(=O)(OC)C(O)C(Cl)(Cl)Cl (stereo not drawn) | inactive |
| C1CCC(NC2CCCCC2)CC1 | inactive |
| CCn1cc[n+](C)c1C | inactive |
| Cc1cc(Cl)ccc1N | inactive |
| CCCCCCCCCCCC(=O)O | inactive |
| CCCCCCCCn1cc[n+](C)c1 | inactive |
